Experimental data as given in PubChem BioAssay (NCI).
Compounds without any hit were thinned out: in the full panel of roughly 79,000, 15% have a hit. No stated cut-off is given here; in the data, active means growth inhibition above about 70%; inactive means the rest.

Columns and labels:
[1] = NCI Yeast Anticancer Drug Screen. Data for the rad50 strain (AID 155);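 further: 0% = growth of vehicle-only cultures of the same strain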; conditions: S. cerevisiae rad50 strain growth inhibition; at 50.0 µM; stronger effect = higher value
Method in brief: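 Cells are treated with compound, grown, and their growth is then scored against vehicle-only cultures of the same repair-deficient yeast strain.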

[2] = NCI Yeast Anticancer Drug Screen. Data for the mec2-1 strain (AID 157); conditions: S. cerevisiae mec2-1 strain, at 50.0 µM, stronger effect = higher value
Method in brief: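 Strain: mec2-1 (DNA repair/cell cycle alteration). Compound exposure, then growth measured; inhibition expressed relative to vehicle.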

[3] = NCI Yeast Anticancer Drug Screen. Data for the sgs1 mgt1 strain (AID 161);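 further: 0% = growth of cultures given vehicle only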; conditions: S. cerevisiae sgs1 mgt1 strain, at 50.0 µM, stronger effect = higher value
Method in brief: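 Genetically altered yeast, compound exposure, growth inhibition relative to vehicle.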

[4] = NCI Yeast Anticancer Drug Screen. Data for the cln2 rad14 strain (AID 165);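 further: 0% = growth equal to vehicle treated cultures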; conditions: S. cerevisiae cln2 rad14 strain, at 50.0 µM, stronger effect = higher value
Method in brief: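 Compounds are applied to the cln2 rad14 yeast strain, and growth is then compared with that of vehicle-treated cultures to give inhibition.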

[5] = NCI Yeast Anticancer Drug Screen. Data for the bub3 strain (AID 167); conditions: S. cerevisiae bub3 mutant strain, at 50.0 µM, stronger effect = higher value
Method in brief: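 Part of a panel of yeast mutants defective in DNA damage repair or cell cycle regulation. Each strain is grown with compound, and inhibition is calculated relative to solvent-treated cultures.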

[6] = NCI Yeast Anticancer Drug Screen. Data for the mlh1 rad18 strain (AID 175); conditions: S. cerevisiae mlh1 rad18 strain growth inhibition; at 50.0 µM; stronger effect = higher value
Method in brief: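 Read-out is yeast growth inhibition, calculated against vehicle-only controls. The compound was applied to a strain engineered with DNA damage repair alterations.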

Measured: growth inhibition

COc1ccc(/C=C/C=C/C(=O)O)cc1OC
inactive: [1] -2.8% | [2] -9.7% | [3] -12.4% | [4] 5.85% | [5] 2.8% | [6] 15.1%

COC(=O)C(Cc1nc2ccccc2[nH]c1=O)C(NO)C(=O)Nc1c(Cl)cc([N+](=O)[O-])cc1Cl (stereo unspecified)
inactive: [1] -3.85% | [2] -7.4% | [3] 36.6% | [4] 10.2% | [5] 22.2% | [6] -1.75%

O=C(Nc1ccccc1)C1CC=C2CCC3OC(=O)C1C23 (stereo unspecified)
inactive: [1] -11.4% | [2] -16.7% | [3] -23.4% | [4] -16% | [5] -14.7% | [6] -18.1%

Ic1ccc(N=Nc2ccccc2)cc1
inactive: [1] -8% | [2] -11.9% | [3] -5.35% | [4] -70.3% | [5] 25.3% | [6] -12.5%

O/N=C1\CCCC\C1=N/O.O/N=C1\CCCC\C1=N/O.[Pt]
inactive: [1] 34.8% | [2] -0.8% | [3] 8.05% | [4] 19.3% | [5] -1.75% | [6] 8.05%

COc1ccc(/C=N/N2CN(C(C)C(=O)O)C(O)(CCl)N=C2N)cc1OC (stereo unspecified)
inactive: [1] 0.95% | [2] -8.95% | [3] -3% | [4] -27.4% | [5] 5.1% | [6] -1.5%

O=C1/C(=C/c2ccccc2)CN(C(=O)OCC(Cl)(Cl)Cl)C/C1=C\c1ccccc1
inactive: [1] 2.6% | [2] 7.3% | [3] -31.4% | [4] 4.9% | [5] -11% | [6] -57.7%

O=[N+]([O-])Cc1ccc(Cl)cc1
inactive: [1] 4.6% | [2] 18.4% | [3] 13.1% | [4] -33% | [5] -19.7% | [6] 15.6%

O=C(O)C(=Cc1ccc(Br)cc1)C(=O)O
inactive: [1] 41.5% | [2] -25.8% | [3] 13.5% | [4] 20.8% | [5] 23.1% | [6] 31.9%

NCC(O)CN
inactive: [1] -13.8% | [2] -0.75% | [3] -2.75% | [4] -8.2% | [5] -0.55% | [6] 1.45%

CCc1nn2c(=O)nc(Oc3ccccc3)nc2s1
inactive: [1] -5.55% | [2] 8.85% | [3] 2% | [4] 2.55% | [5] 14.6% | [6] 23.4%

O=C(NC1(C(=O)O)CC1c1ccccc1)c1ccccc1 (stereo unspecified)
inactive: [1] -1.2% | [2] 21% | [3] 0.05% | [4] -10.2% | [5] 9.05% | [6] 42.8%

CC(C)CC(=O)NC(Nc1ccc(S(=O)(=O)Nc2ncccn2)cc1)(C(F)(F)F)C(F)(F)F
inactive: [1] -2.9% | [2] -9.95% | [3] 14.3% | [4] 20.6% | [5] -5.8% | [6] 6.8%

COc1ccc2cc1Oc1ccc(cc1)C[C@@H]1c3cc(c(OC)cc3CCN1C)Oc1c(OC)c(OC)cc3c1[C@@H](C2)N(C)CC3
inactive: [1] 33% | [2] -20.8% | [3] 18.6% | [4] -2.7% | [5] 21.9% | [6] 31.2%

CC(C)CCC[C@@H](C)[C@H]1CC[C@H]2[C@@H]3CC[C@H]4OC(=O)CC[C@]4(C)[C@H]3CC[C@]12C
inactive: [1] -19.4% | [2] -33.9% | [3] -30.4% | [4] -2.2% | [5] -27.7% | [6] -9.85%

O=Cc1cc2ccccc2c2ccccc12
inactive: [1] -23.2% | [2] -24% | [3] 5.45% | [4] -16.8% | [5] 0.2% | [6] -4.9%

CCN=C(NCC)N(CC)CC
inactive: [1] -20.4% | [2] -5.75% | [3] -12.8% | [4] -11.6% | [5] 25.3% | [6] -11.8%

C1COC(C2=NCCO2)=N1
inactive: [1] -12.5% | [2] 2.6% | [3] -14.1% | [4] -42% | [5] 6.1% | [6] -0.4%

CC1(C)N=C(N)N=C(N)N1c1ccc(C(=O)c2ccccc2)cc1
inactive: [1] 2.65% | [2] -3.5% | [3] -3.3% | [4] -3.1% | [5] 13.5% | [6] 15.5%

O=C1c2ccccc2C(=O)N1CCCSc1ccc(F)cc1
inactive: [1] 32.8% | [2] -9.5% | [3] 28.4% | [4] 3.5% | [5] 15.3% | [6] 36.2%

CNc1nc(C(F)(F)F)nc(Cl)c1N
inactive: [1] 10% | [2] 2.5% | [3] 13.4% | [4] -7.95% | [5] 15.3% | [6] 7.4%

Cc1nn(C(=O)Cc2ccccc2)c2c1C(c1ccc(O)cc1O)SC(N)=N2 (stereo unspecified)
inactive: [1] -38.9% | [2] -23.1% | [3] -35.5% | [4] 0.8% | [5] -15.6% | [6] -36.5%

O=c1[nH]c2ccccc2c(N=Cc2ccccc2)c1-c1ccccc1
inactive: [1] -6.95% | [2] -20.6% | [3] -4.6% | [4] -26.8% | [5] -12.1% | [6] -0.4%

CC(C)C(O)C(C)N (stereo unspecified)
inactive: [1] 1.4% | [2] -5.9% | [3] 0.7% | [4] 4.9% | [5] 3.2% | [6] 3.5%

C(=C\c1cc(-c2cc(/C=C/c3ccccc3)[nH]n2)n[nH]1)/c1ccccc1
inactive: [1] 6.15% | [2] 9.1% | [3] -14.3% | [4] 13.2% | [5] -8% | [6] 44.4%

COC(=O)Oc1ccc(Cl)cc1Cl
inactive: [1] -18.1% | [2] -6.05% | [3] 15.9% | [4] -77.4% | [5] -8.25% | [6] 5.7%

O=C(O)Cc1cc(O)c(CC(=O)O)cc1O
inactive: [1] -11.9% | [2] -21.9% | [3] -49.4% | [4] -20.4% | [5] -22.4% | [6] -4.1%

[Cl][Pt+2][Cl].[NH-]C1CCCC1[NH-] (stereo unspecified)
inactive: [1] 13.8% | [2] 9% | [3] 20.9% | [4] 3.8% | [5] 21.9% | [6] 36.8%

N=c1oc2ccc([N+](=O)[O-])cc2cc1C(=O)NCc1ccccc1
inactive: [1] 11.3% | [2] -0.9% | [3] -13.9% | [4] 3.95% | [5] -35.5% | [6] -71.8%

CCC(=O)CCc1ccc(OC)cc1
inactive: [1] 4.55% | [2] -6.75% | [3] -3.85% | [4] -20.6% | [5] -12.2% | [6] -13.8%

COc1ccc(-c2c(C#N)c(-c3ccccc3)n(NS(=O)(=O)c3ccccc3)c(=O)c2C#N)cc1
inactive: [1] -0.05% | [2] 40.7% | [3] 30.4% | [4] 8.45% | [5] 32.6% | [6] 42.1%

CCOC(=O)NN(C(=O)OCC)c1c(NN)n(C)c(=O)n(C)c1=O
inactive: [1] 2.7% | [2] -19.7% | [3] 9.2% | [4] -10.4% | [5] 12.4% | [6] -11.5%

NC1C2CC3CC1CC(C2)O3 (stereo unspecified)
inactive: [1] -10.8% | [2] -8.1% | [3] -9.4% | [4] -68.5% | [5] 7.45% | [6] -14.3%

O=c1[nH]nc(-c2ccccc2)n1/N=C\c1ccccc1
inactive: [1] -33.1% | [2] -10.3% | [3] -15.6% | [4] -26.1% | [5] 6.15% | [6] -26%

Cc1cc(=O)oc2c1c(C)nn2-c1cccc(Cl)c1
inactive: [1] -14.5% | [2] -13.2% | [3] 4.05% | [4] -60.9% | [5] -5.1% | [6] -1.85%

CC(=O)Nc1cccc(F)c1
inactive: [1] -35.1% | [2] 1.1% | [3] -25.4% | [4] -22.2% | [5] -13.8% | [6] -38.1%

CC1CN(C(=S)Nc2ccccc2)CCN1c1ccccc1 (stereo unspecified)
inactive: [1] 4.15% | [2] -2.35% | [3] -4.15% | [4] -34.8% | [5] 9.3% | [6] -5.45%

CC(C)(C)CC(C)(C)c1ccc(OCCOc2ccc(C(=O)NCCNC(=O)c3ccc4ccccc4c3O)cc2N)cc1
inactive: [1] -13% | [2] -5.25% | [3] 3.85% | [4] 26.4% | [5] -7.1% | [6] -16.6%

CCn1c2ccc(N=C=O)cc2c2c3[nH]c(=O)c4cccn4c3ccc21
inactive: [1] -30.9% | [2] 10.2% | [3] -9.4% | [4] 0.55% | [5] -1.8% | [6] 1.25%

COc1cccc(NC(=O)NC(C)(C)C)c1
inactive: [1] 8.2% | [2] -16.1% | [3] 1.2% | [4] -42.1% | [5] -0.7% | [6] -0.05%

NCC(NC(=O)OCc1ccccc1)C(=O)O (stereo unspecified)
inactive: [1] 3.2% | [2] 12.4% | [3] 3.3% | [4] 19.1% | [5] 5.7% | [6] 32.1%
